Most compounds without a hit are left out; they make up all but 3.7% or so of the library.
Mtb UGM inh: inhibitors of M. tuberculosis UDP-galactopyranose mutase | P9WIQ1 | purified UGM, fluorescence polarization probe displacement | inhibition, % at 10 µM | actives 0.06% (n = 320,000) | AID 504406; in the data active means inhibition above about 10%, passing the limit was not always enough; inconclusive means no clear call, values can overlap the other calls
GDH-TPI counter: inhibits GDH-TPI coupling enzymes, artifact for Mtb FBA screen; GDH-TPI coupled enzyme counterscreen, NADH absorbance; inhibition, % at 4.8 µM; actives 1.2% (n = 360,000); AID 588335; in the data active means inhibition above about 30%
FadD28 FP inh: blocks FadD28 binding to the bisubstrate probe | fluorescence polarization | inhibition, % at 12.5 µM | actives 0.22% (n = 360,000); in the data active means inhibition above about 8.5%, passing the limit was not always enough; inconclusive means no clear call, values can overlap the other calls
Rv3671c inh: Rv3671c (M. tuberculosis) protease inhibition | inhibition, % at 5.96 µM | actives 0.048% (n = 320,000); in the data active means inhibition above about 38%;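 further: extracellular domain of Rv3671c used as enzyme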
Target sequence (P9WHR9 whole entry, looked up, the tested form may be a part): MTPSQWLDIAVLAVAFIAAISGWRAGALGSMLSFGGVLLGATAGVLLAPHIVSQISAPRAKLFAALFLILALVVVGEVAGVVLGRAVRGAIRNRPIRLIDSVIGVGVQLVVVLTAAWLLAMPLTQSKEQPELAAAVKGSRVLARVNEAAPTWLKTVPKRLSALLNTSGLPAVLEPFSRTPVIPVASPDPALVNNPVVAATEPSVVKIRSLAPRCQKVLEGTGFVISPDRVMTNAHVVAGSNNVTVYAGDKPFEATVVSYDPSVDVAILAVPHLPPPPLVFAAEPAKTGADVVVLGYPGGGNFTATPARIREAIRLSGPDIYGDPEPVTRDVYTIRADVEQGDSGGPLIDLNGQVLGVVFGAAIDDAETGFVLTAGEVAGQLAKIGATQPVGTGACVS
Mtb betalactam: beta-lactam sensitization of Mtb H37Rv | M. tuberculosis H37Rv growth with meropenem, percent inhibition | inhibition, % at 25 µM | actives 0.27% (n = 330,000) | AID 434955; call rule not given here;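 further: growth measured after seven days incubation then overnight dye step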
Mtb FBA inh: Mtb fructose-bisphosphate aldolase inhibition | P9WQA3 | purified M. tuberculosis FBA, fluorescence read-out | inhibition, % at 1 µM | actives 2.3% (n = 360,000); in the data active means inhibition above about 27%
Numbers stand for hits.

What do the screens show for `CC1=CC=CN2C1=NC(=O)CC2(C)C(=O)N(CC(=O)NC1CCCC1)Cc1ccccc1` (configuration not stated)?
Mtb UGM inh: inactive; GDH-TPI counter: inactive; FadD28 FP inh: inactive; Rv3671c inh: inactive; Mtb betalactam: inactive; Mtb FBA inh: 152

How did CCN(CC)C1=CC2=CC(=C(C#N)C#N)CCC2CC1 (configuration not stated) do in these assays?
Mtb UGM inh: inactive; GDH-TPI counter: inactive; FadD28 FP inh: inactive; Rv3671c inh: inactive; Mtb betalactam: inactive; Mtb FBA inh: inactive

What do the screens show for `Cc1ccc(S(=O)(=O)Nc2cccc3c2O[C@H](CN(C)Cc2ccccc2)[C@@H](C)CN([C@H](C)CO)C3=O)cc1`?
Mtb UGM inh: inactive; GDH-TPI counter: inactive; FadD28 FP inh: inactive; Rv3671c inh: inactive; Mtb betalactam: inactive; Mtb FBA inh: inactive

What do the screens show for `Cc1ccc(Cl)cc1-c1cc(C(=O)NCc2ccc(C(F)(F)F)cc2)[nH]n1`?
GDH-TPI counter: inactive; FadD28 FP inh: inactive; Mtb FBA inh: inactive

Results for Cc1cc(NS(=O)(=O)c2ccc(NC(=O)c3ccc([N+](=O)[O-])s3)cc2)nc(C)n1 ?
Mtb UGM inh: inactive; GDH-TPI counter: 31; FadD28 FP inh: inactive; Rv3671c inh: inactive; Mtb betalactam: inactive; Mtb FBA inh: inactive

Results for COCCCNC(=S)N/N=C/c1ccc(O)cc1O ?
Mtb UGM inh: inactive; GDH-TPI counter: 33; FadD28 FP inh: inactive; Rv3671c inh: inactive; Mtb betalactam: inactive; Mtb FBA inh: inactive

What do the screens show for `CCn1c(C)csc1=NC(=O)c1ccccc1O`?
Mtb UGM inh: inactive; GDH-TPI counter: 37.5; FadD28 FP inh: inactive; Rv3671c inh: inactive; Mtb betalactam: inactive; Mtb FBA inh: inactive

What do the screens show for `C/C(=N\NC(=O)c1cccc(S(=O)(=O)N2CCOCC2)c1)c1cc2ccccc2o1`?
Mtb UGM inh: inactive; GDH-TPI counter: 52.5; FadD28 FP inh: inactive; Rv3671c inh: inactive; Mtb betalactam: inactive; Mtb FBA inh: inactive

How did O=S1(=O)CC/C(=N/Nc2ccccn2)c2cc(F)ccc21 do in these assays?
Mtb UGM inh: inactive; GDH-TPI counter: 32.9; FadD28 FP inh: inactive; Rv3671c inh: inactive; Mtb betalactam: inactive; Mtb FBA inh: inactive

What do the screens show for `CCOC(=O)C1CCCN(c2ccc([N+](=O)[O-])c3nonc23)C1` (configuration not stated)?
GDH-TPI counter: inactive; FadD28 FP inh: 47; Mtb FBA inh: inactive

What do the screens show for `Cn1c(-c2ccccc2)c(/C=N/NC(=O)c2ccc(O)cc2)c2ccccc21`?
Mtb UGM inh: inactive; GDH-TPI counter: 52.0; FadD28 FP inh: inactive; Rv3671c inh: inactive; Mtb betalactam: inactive; Mtb FBA inh: inactive

What do the screens show for `CC(C)CC(=O)Nc1ccc(-c2cn3ccsc3n2)cc1`?
Mtb UGM inh: inactive; GDH-TPI counter: inactive; FadD28 FP inh: inactive; Rv3671c inh: inactive; Mtb betalactam: inactive; Mtb FBA inh: inactive

How did COc1ccc(CNC(=O)c2cc3c(=O)n4ccccc4nc3n(Cc3cccnc3)c2=N)cc1 do in these assays?
Mtb UGM inh: inactive; GDH-TPI counter: inactive; FadD28 FP inh: inactive; Rv3671c inh: inactive; Mtb betalactam: inactive; Mtb FBA inh: inactive

What do the screens show for `CCOc1ccc(-c2nc(S(=O)(=O)c3ccccc3)c(N3CCC(C(N)=O)CC3)o2)cc1`?
Mtb UGM inh: inactive; GDH-TPI counter: inactive; FadD28 FP inh: inactive; Rv3671c inh: inactive; Mtb betalactam: inactive; Mtb FBA inh: inactive

What do the screens show for `COc1ccc(NC(=O)C2CC(=O)N/C(=N/N=C/c3ccco3)S2)cc1` (configuration not stated)?
Mtb UGM inh: inactive; GDH-TPI counter: 45; FadD28 FP inh: inactive; Rv3671c inh: inactive; Mtb betalactam: inactive; Mtb FBA inh: inactive

What do the screens show for `COc1ccc(C(=O)N/C(=C\c2cn(C)c3ccccc23)C(=O)N2CCN(C)CC2)cc1`?
Mtb UGM inh: inactive; GDH-TPI counter: 43; FadD28 FP inh: inactive; Rv3671c inh: inactive; Mtb betalactam: inactive; Mtb FBA inh: inactive

What do the screens show for `O=C(N/N=C/c1cccnc1)c1cc2c(ccc3ccccc32)o1`?
Mtb UGM inh: inactive; GDH-TPI counter: 32; FadD28 FP inh: inactive; Rv3671c inh: inactive; Mtb betalactam: inactive; Mtb FBA inh: inactive

How did COc1ccc2[nH]c(=O)cc(C(=O)O)c2c1 do in these assays?
Mtb UGM inh: inactive; GDH-TPI counter: inactive; FadD28 FP inh: inactive; Rv3671c inh: inactive; Mtb betalactam: inactive; Mtb FBA inh: inactive

What do the screens show for `COc1cc(/C=N/NC(=S)NCCc2ccccc2)cc(OC)c1OC`?
Mtb UGM inh: inactive; GDH-TPI counter: 41; FadD28 FP inh: inactive; Mtb betalactam: inactive; Mtb FBA inh: inactive

Results for CCc1ccc(N=C2NC(=O)/C(=C/c3cc(OC)c(OC)c(OC)c3)S2)cc1 ?
Mtb UGM inh: inactive; GDH-TPI counter: inactive; FadD28 FP inh: inactive; Rv3671c inh: inactive; Mtb betalactam: inactive; Mtb FBA inh: inactive

How did CCN(CC(=O)NCc1cccs1)C(=O)c1ccc(-c2cccc(C(F)(F)F)c2)o1 do in these assays?
Mtb UGM inh: inactive; GDH-TPI counter: inactive; FadD28 FP inh: inactive; Rv3671c inh: inactive; Mtb betalactam: inactive; Mtb FBA inh: inactive

Results for O=C(COC(=O)Cc1c(Cl)cccc1Cl)Nc1ccc2[nH]c(=O)[nH]c2c1 ?
Mtb UGM inh: inactive; GDH-TPI counter: inactive; FadD28 FP inh: inactive; Rv3671c inh: inactive; Mtb betalactam: inactive; Mtb FBA inh: inactive

Results for COc1ccccc1-c1cc(C(F)(F)F)nc(N2CCN(c3ccccc3)CC2)n1 ?
Mtb UGM inh: inactive; GDH-TPI counter: inactive; FadD28 FP inh: inactive; Rv3671c inh: inactive; Mtb betalactam: inactive; Mtb FBA inh: 27.9

What do the screens show for `CC1Cc2ccccc2N1C(=O)COC(=O)c1ccc([N+](=O)[O-])o1` (configuration not stated)?
Mtb UGM inh: inactive; GDH-TPI counter: inactive; FadD28 FP inh: inactive; Rv3671c inh: inactive; Mtb betalactam: inactive; Mtb FBA inh: inactive

How did Cc1ccc(CNC(=O)c2c(-c3ccccc3)sc3ccccc23)o1 do in these assays?
Mtb UGM inh: inactive; GDH-TPI counter: inactive; FadD28 FP inh: inactive; Rv3671c inh: inactive; Mtb betalactam: inactive; Mtb FBA inh: inactive

What do the screens show for `Nc1ccc(O)c(-c2nc3ccccc3s2)c1`?
Mtb UGM inh: inactive; GDH-TPI counter: inactive; FadD28 FP inh: inactive; Rv3671c inh: inactive; Mtb betalactam: inactive; Mtb FBA inh: inactive

What do the screens show for `Cc1cc(=O)[nH]c(N/N=C/c2ccc(-c3ccc(F)cc3)o2)n1`?
Mtb UGM inh: inactive; GDH-TPI counter: 37; FadD28 FP inh: inactive; Rv3671c inh: inactive; Mtb betalactam: inactive; Mtb FBA inh: inactive

How did CC(=O)c1ccc(Nc2nc(C)cc(C)n2)cc1 do in these assays?
Mtb UGM inh: inactive; GDH-TPI counter: 33; FadD28 FP inh: inactive; Rv3671c inh: inactive; Mtb betalactam: inactive; Mtb FBA inh: inactive

Results for O=C(NNC(=O)c1cc2cc3ccccc3nc2s1)c1ccc(F)cc1 ?
Mtb UGM inh: inactive; GDH-TPI counter: 34; FadD28 FP inh: inactive; Rv3671c inh: inactive; Mtb betalactam: inactive; Mtb FBA inh: inactive

What do the screens show for `COc1ccc(-c2cc(=O)c3c(O)c(OC)c(O)cc3o2)cc1`?
Mtb UGM inh: inactive; GDH-TPI counter: inactive; FadD28 FP inh: inactive; Rv3671c inh: inactive; Mtb betalactam: inactive; Mtb FBA inh: inactive

Results for Cc1ccc(N/N=C2/CCCNC2=O)cc1 ?
Mtb UGM inh: inactive; GDH-TPI counter: inactive; FadD28 FP inh: inactive; Rv3671c inh: inactive; Mtb betalactam: inactive; Mtb FBA inh: inactive
